Laboratory results from PubChem BioAssay AID1159580 (chemical genetic matrix, 2015).
About 2,000 (36%) of roughly 5,500 compounds were called active. About 18% were inconclusive and are not listed. No stated cut-off is given here; in the data, active means normalized growth mostly below about 0.91 (no sharp cut-off); inconclusive means no clear call, values can overlap the other calls; inactive means mostly above about 0.92. This is one part of the list.

Assay: chemical genetic growth profiling, strain panel (AID 1159580);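 further: tested at 20 µM; growth read once vehicle control cultures reached saturation at 30 °C; 1 = growth at the plate median or of vehicle wells; lower values mean less growth of the strain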
Settings: S. cerevisiae deletion strains, growth OD

Measured: normalized growth

OC[C@H]1O[C@@H](n2cnc3c(NC4CCCC4)ncnc32)C(O)[C@H]1O (stereo partly specified)
inactive: locus YAL013W, strain DEP1, active compounds read low 0.994 | locus YAL040C, strain CLN3, active compounds read low 0.989 | locus YER002W, strain NOP16, active compounds read low 1.03 | locus YJR075W, strain HOC1, active compounds read low 1.01 | locus YMR263W, strain SAP30, active compounds read low 1.03 | locus YNL128W, strain TEP1, active compounds read low 1 | locus YNL175C, strain NOP13, active compounds read low 1.03 | locus YNL197C, strain WHI3, active compounds read low 1.04 | locus YNL224C, strain SQS1, active compounds read low 1 | locus YOR083W, strain WHI5 (second series), active compounds read low 1.03 | locus YPL055C, strain LGE1, active compounds read low 1.01
